In PubChem BioAssay (NCI):
Compounds without any hit were thinned out: in the full panel of roughly 79,000, 15% have a hit. Rule as the data show it: active = growth inhibition above about 70%; inactive = the rest. Where a SMILES comes first, the peptide text is derived from it. [ ]: non-standard residue; d: D form. The star is where a group is joined. ξ: configuration not given here. ξL = CC(C)CC(N)C(=O)O; ClAc = O=C(CCl)*

Experiments:
[1] = NCI Yeast Anticancer Drug Screen. Data for the rad50 strain (AID 155);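 also: 0% = growth of vehicle-only cultures of the same strain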; details: S. cerevisiae rad50 strain growth inhibition; at 50.0 µM; hits give high values
How it was run: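 A DNA repair-deficient yeast mutant serves as the test organism; compound-induced growth inhibition is calculated against vehicle-treated cells.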

[2] = NCI Yeast Anticancer Drug Screen. Data for the mec2-1 strain (AID 157); details: S. cerevisiae mec2-1 strain, at 50.0 µM, hits give high values
How it was run: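 Cells of the genetically defined mec2-1 yeast strain are incubated with test compound. Inhibition of growth is calculated against vehicle-treated controls.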

[3] = NCI Yeast Anticancer Drug Screen. Data for the mlh1 rad18 strain (AID 175); details: S. cerevisiae mlh1 rad18 strain growth inhibition; at 50.0 µM; hits give high values
How it was run: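 Compound-treated yeast growth, normalised to vehicle controls. Strain bears defined DNA repair mutations.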

Measured: growth inhibition

CC(=O)CC(=O)N1CCN(C(=O)CC(C)=O)CC1
inactive: [1] -16.9% | [2] -16.8% | [3] -23.3%

O=C(N/N=C/c1ccc2c(c1)CCC2)c1cccc([N+](=O)[O-])c1
inactive: [1] -17.9% | [2] -30.9% | [3] -15.8%

CCC(C)NCCNCCNC(C)CC (stereo not drawn)
inactive: [1] -9% | [2] -11.1% | [3] 0.8%

CC1=NN(c2ccccc2)C(=O)C1C(=O)c1ccccc1 (stereo not drawn)
inactive: [1] 22.2% | [2] -3.65% | [3] 14%

Cn1c(=S)sc2ccc3ccccc3c21
inactive: [1] -17.4% | [2] -11.1% | [3] -25.9%

COc1ccc(C(C#N)N2CCOCC2)cc1 (stereo not drawn)
inactive: [1] 17.8% | [2] -11.7% | [3] 5.35%

COC(=O)c1cc(NC(=O)CC(=O)c2cccc(N)c2)cc(C(=O)OC)c1
inactive: [1] -3.8% | [2] -12.8% | [3] 8.4%

CC(O)Cn1cnc2c1c(=O)n(C)c(=O)n2C (stereo not drawn)
inactive: [1] -40.1% | [2] -42.8% | [3] -30.1%

CC(C)Oc1ccc(C(=O)NS(=O)(=O)c2ccc(N)cc2)cc1
inactive: [1] -25% | [2] -32.5% | [3] -8.4%

CC(=O)c1cccc(OCc2ccccc2)c1
inactive: [1] 6.4% | [2] 2.75% | [3] 8.4%

CCOc1ccc(/C=C(/C#N)C(N)=O)cc1
inactive: [1] 9.7% | [2] -8.1% | [3] 9.05%

CC1(O)CC2CC1C(C(=O)O)C2C(=O)O (stereo not drawn)
inactive: [1] -0.85% | [2] -27.6% | [3] -15.1%

CCOC(=O)CN1C(=O)C(=O)c2ccccc21
inactive: [1] 18.9% | [2] 5.3% | [3] 24.4%

NS(=O)(=O)c1ccc(NC(=O)/C=C/C(=O)O)cc1
inactive: [1] -11.9% | [2] -10.4% | [3] -4%

O=C(NC(CO)C(O)c1ccc([N+](=O)[O-])cc1)C(Cl)Cl (stereo not drawn)
inactive: [1] -32.2% | [2] -35.6% | [3] -19.5%

CC(C)C(C(=O)c1ccccc1)c1ccccc1 (stereo not drawn)
inactive: [1] -0.3% | [2] -10.1% | [3] -3.55%

CCN(CC)CCN(C)CC(=O)Nc1ccccc1C
inactive: [1] 1.9% | [2] 6.3% | [3] 38.4%

CCN(CC)c1ccc(N=Cc2ccccc2S(=O)(=O)O)cc1
inactive: [1] 0.9% | [2] -11.4% | [3] 34%

Fc1ccccc1Nc1n[nH]c(=S)s1
inactive: [1] 55.9% | [2] 56.7% | [3] 38.8%

O=c1oc(/C=C/c2ccccc2)nc2cc(Cl)ccc12
inactive: [1] 19.6% | [2] 10.1% | [3] 10.4%

CN(Cc1ccccc1)Cc1ccccc1
inactive: [1] 8.4% | [2] -3.9% | [3] 14.7%

S=C=NC1CCCCCCCCCCC1
inactive: [1] 18.9% | [2] -3.9% | [3] 36.6%

S=C1SCN(Cc2ccccc2)CN1Cc1ccccc1
inactive: [1] -10.1% | [2] -26.1% | [3] -13.3%

CC(C)CC(NC(=O)CCl)C(=O)NCC(=O)O (stereo not drawn) (ClAc-[ξL]-Gly-OH)
inactive: [1] 8.05% | [2] 9.65% | [3] -3.75%

COc1ccc(-c2cc(=O)c3c(C)cc(O)cc3o2)cc1
inactive: [1] -9.4% | [2] -16.1% | [3] 37.9%

C#Cc1c(-c2c[nH]c3ccccc23)ccc[n+]1C
inactive: [1] -12.5% | [2] -36.1% | [3] -24.4%

OC(c1ccc(F)cc1)(c1cccs1)C1CC1 (stereo not drawn)
inactive: [1] -9.55% | [2] -4.75% | [3] -20.2%

CC1=NN(c2ccccc2)C(=O)/C1=C\c1ccc(N(CCC#N)CCC#N)cc1
inactive: [1] 6.85% | [2] -4.95% | [3] 21.9%

Cc1ccc(N2C(=O)CC(Sc3ccccc3N)C2=O)cc1Cl (stereo not drawn)
inactive: [1] -15.5% | [2] -35.6% | [3] -11.9%

NC(=O)C(c1ccccc1)N1CCCC1 (stereo not drawn)
inactive: [1] 2.05% | [2] -17.9% | [3] -0.55%

CCOc1ccc(Br)cc1C=O
inactive: [1] 54.2% | [2] 17.4% | [3] 45.1%
